Laboratory results reported in PubChem BioAssay AID2013 (Sanford-Burnham Center for Chemical Genomics, 2009).
Out of some 290,000 compounds screened, about 370 (0.13%) were called active. This excerpt belongs to a sample that is enriched for actives. Results with a measured potency or affinity are listed apart. Values without a mark were called inactive.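 Rule for the calls: active = spots per cell inhibited over 60%, with over 100 cells counted and total cytoplasm intensity under 500,000; inconclusive = wells with under 100 cells, flagged as likely toxic; inactive = the rest.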

Target: G-protein coupled receptor 55 (Homo sapiens) (UniProt Q9Y2T6)
Sequence (Q9Y2T6 whole entry, looked up): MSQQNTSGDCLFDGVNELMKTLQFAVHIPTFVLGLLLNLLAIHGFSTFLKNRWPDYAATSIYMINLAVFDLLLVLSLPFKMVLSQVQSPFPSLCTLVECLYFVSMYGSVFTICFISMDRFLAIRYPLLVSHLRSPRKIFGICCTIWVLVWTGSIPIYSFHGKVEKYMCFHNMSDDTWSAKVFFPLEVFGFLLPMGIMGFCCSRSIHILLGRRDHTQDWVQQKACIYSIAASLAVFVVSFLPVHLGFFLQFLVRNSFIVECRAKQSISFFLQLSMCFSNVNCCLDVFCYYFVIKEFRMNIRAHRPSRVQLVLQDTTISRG
Assay: GPR55 antagonists blocking LPI-driven arrestin recruitment, primary screen, imaging, U2OS, beta-arrestin-GFP, LPI agonist (AID 2013);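 note: U2OS cells stably carrying GPR55 and arrestin-GFP stimulated by 5 µM LPI near EC80; imaged beta-arrestin-GFP aggregate spots per cell after agonist stimulation; plate controls were LPI-stimulated DMSO wells for no effect and DMSO wells without LPI for full effect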
Conditions: U2OS GPR55 beta-arrestin-GFP translocation imaging, LPI antagonism; at 10 µM; stronger effect = higher value

Structure (SMILES)	inhibition
C#C[C@@]1(O)CCC2C3CCC4=C/C(=N/OCC(=O)NC(C(=O)NC(CC(C)C)C(=O)O)C(C)C)CC[C@]4(C)C3CC[C@@]21C (stereo not given in full)	13.1%
CC12CCC3C(CC=C4CC(O)CCC43C)C1C/C(=C\c1ccccc1F)C2=O (stereo not given)	1.4%
CC(=O)c1ccc2c(c1)C1C(Cl)C(Sc3ccccc3[N+](=O)[O-])CC1C(C(=O)O)N2 (stereo not given)	21.4%
CC1=Nc2ccccc2/C1=C/c1c(O)n(C)c(=O)[nH]c1=O	1.1%
COC(=O)C1=Nc2ccccc2/C1=C\c1c(O)n(-c2ccc(OC)cc2)c(=O)[nH]c1=O	-7.2%
Cc1ccccc1-n1c(O)c(/C=C2/C(c3ccccc3)=Nc3ccccc32)c(=O)[nH]c1=O	83% (active)
O=C1NC(=O)N(CCc2ccc(F)cc2)C(=O)/C1=C/c1cccs1	84.1%
CCn1nc(-c2ccccc2)nc2c(=O)n(C)c(=O)nc1-2	18.7%
CN1CCN(c2nc(N(C)C)oc(=O)c2C#N)CC1	2.9%
CN(Cc1ccccc1)C(=O)CN1CCCC1=O	-7.6%
C/C(=N\Nc1ccccc1)c1c(O)[nH]c(=O)[nH]c1=O	-0.7%
O=C1NC(=O)N(Cc2ccccc2)C(=O)/C1=C\c1ccco1	22.2%
COC(=O)C1=Nc2ccccc2/C1=C\c1c(O)n(-c2ccc(Br)cc2)c(=O)[nH]c1=O	0.3%
O=C1NC(=O)N(CCc2ccc(F)cc2)C(=O)/C1=C/c1ccco1	95.4% (active)
CCCc1nc2ccccc2c(=O)n1-c1ccc(OC)cc1	12.2%
Cn1ncnc2c(=O)n(C)c(=O)nc1-2	79.3% (active)
Cc1cccc(-n2c(O)c(/C=C/C=Nc3ccccc3)c(=O)[nH]c2=O)c1	0.7%
C=CCOc1ccc(CC2C(=O)N(C)C(=O)N(C)C2=O)cc1	11.7%

Structure (SMILES)	inhibition
Cc1cccc(-n2c(O)c(/C=C3/C(c4ccccc4)=Nc4ccccc43)c(=O)[nH]c2=O)c1	74.4% (active)
O=C(O)c1cccc2c1NC(C(=O)O)C1CC(Sc3ccccc3[N+](=O)[O-])C(Cl)C21 (stereo not given)	17.5%
CCOC(=O)C(O)(c1ccc(N(CC)C(=O)COc2ccccc2)cc1)C(F)(F)F (stereo not given)	7.2%
CCOC(=O)c1cc(C(O)(C(=O)OC)C(F)(F)F)c(/N=C/N(C)C)o1 (stereo not given)	14.3%
Cc1ccc2c(c1Cl)NC(C(=O)O)C1CC(Sc3ccccc3[N+](=O)[O-])C(Cl)C21 (stereo not given)	70.4% (active)
Oc1ccc(C(=C(Cl)Cl)c2ccc(O)cc2)cc1	94.8% (active)
O=S(=O)(NC1CCCC1)OCC(Cl)(Cl)Cl	0.6%
COc1ccccc1-n1c(-c2ccccc2)nc2ccccc2c1=O	-1.7%
Cc1cc(OCC(=O)N[C@@H](Cc2ccccc2)C(=O)O)c2c3c(c(=O)oc2c1)CCC3	1.6%
O=c1[nH]c(=O)n(-c2cccc(F)c2)c(O)c1/C=C1\C=Nc2ccccc21	8.8%
O=c1[nH]c(=O)n(-c2ccccc2)c(O)c1/C=C1/C(c2ccccc2)=Nc2ccccc21	68.8% (active)
CCc1cc(=O)oc2cc(OCC(=O)N3C[C@H]4C[C@@H](C3)c3cccc(=O)n3C4)c(Cl)cc12	-10.3%
O=S(=O)(c1ccc(O)cc1)c1ccc(O)cc1	11%
NNP(=O)(CC(=O)c1ccccc1)c1ccccc1 (stereo not given)	-7%
Cc1nc2c(=O)n(C)c(=O)nc-2n(C)n1	23.5%
O=c1[nH]c(=O)n(-c2ccccc2F)c(O)c1/C=C1\C=Nc2ccccc21	21.1%
Cc1cc(C)nc(-n2c(C)nc3cc(Cl)ccc3c2=O)c1	14.5%
